Laboratory results reported in PubChem BioAssay AID588774 (The Scripps Research Institute Molecular Screening Center, 2011).
The source made the active and inactive calls.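 How the source made its calls: active means target enzyme inhibited at least 50% at a set dose, and selective over every off-target enzyme by a set factor; inactive means weaker inhibition or too little selectivity.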

Columns and labels:
[1] = pPAFAH inhibition and serine hydrolase selectivity, SAR follow-up, selectivity assay for pPAFAH inhibitor project, biochemical, gel-based, FP-Rh fluorescence, complex proteome, SAR compounds (AID 588774); conditions: gel-based competitive ABPP, MW 32 kDa, anti-targets inhibited, at 10 µM;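 on inhibition: 0% = DMSO-only band intensity and 100% = blank gel background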
[2] = system: MW 32 kDa; test: as above; conditions: gel-based competitive ABPP, at 10 µM, stronger effect = higher value

Cc1cc(N2CCN(C(=O)Oc3ccc(-c4ccc(Br)cc4)cc3)CC2)c2ccccc2n1
anti-target count [1]: 0 | inhibition [2]: 0% (inactive)

Cc1cc(N2CCN(C(=O)n3ncc(-c4ccc(OC(F)(F)F)cc4)n3)CC2)c2ccccc2n1
anti-target count [1]: 9 | inhibition [2]: 87% (inactive)

Cc1cc(N2CCN(C(=O)Oc3ccc(C4CCCCC4)cc3)CC2)c2ccccc2n1
anti-target count [1]: 0 | inhibition [2]: 0% (inactive)

O=C(Oc1noc2cc(Cl)ccc12)N1CCOCC1
anti-target count [1]: 3 | inhibition [2]: 30% (inactive)

O=C(Oc1noc2cc(Cl)ccc12)N1CCCCC1
anti-target count [1]: 2 | inhibition [2]: 0% (inactive)

COc1ccc(-c2cnn(C(=O)N3CCN(c4cc(C)nc5ccccc45)CC3)n2)cc1
anti-target count [1]: 8 | inhibition [2]: 67% (inactive)

Cc1cc(N2CCN(C(=O)Oc3ccc(C(F)(F)F)cc3)CC2)c2ccccc2n1
anti-target count [1]: 1 | inhibition [2]: 0% (inactive)

Cc1cc(N2CCN(C(=O)n3oc4cc(Cl)ccc4c3=O)CC2)c2ccccc2n1
anti-target count [1]: 3 | inhibition [2]: 0% (inactive)

O=C(N1CCOCC1)n1oc2cc(Cl)ccc2c1=O
anti-target count [1]: 6 | inhibition [2]: 39% (inactive)

Cc1cc(N2CCN(C(=O)Oc3noc4cc(Cl)ccc34)CC2)c2ccccc2n1
anti-target count [1]: 4 | inhibition [2]: 0% (inactive)

Cc1cc(N2CCN(C(=O)Oc3ccc(-c4ccccc4)cc3)CC2)c2ccccc2n1
anti-target count [1]: 0 | inhibition [2]: 0% (inactive)

Cc1cc(N2CCN(C(=O)Oc3ccc([N+](=O)[O-])cc3)CC2)c2ccccc2n1
anti-target count [1]: 2 | inhibition [2]: 0% (inactive)

Cc1cc(N2CCN(C(=O)Oc3ccc(-n4cccc4)cc3)CC2)c2ccccc2n1
anti-target count [1]: 0 | inhibition [2]: 0% (inactive)

Cc1cc(N2CCN(C(=O)n3ncc(-c4ccc([N+](=O)[O-])cc4)n3)CC2)c2ccccc2n1
anti-target count [1]: 9 | inhibition [2]: 85% (inactive)

Cc1cc(N2CCN(C(=O)Oc3ccc(C4CCCC4)cc3)CC2)c2ccccc2n1
anti-target count [1]: 0 | inhibition [2]: 0% (inactive)

Cc1cc(N2CCN(C(=O)n3ncc(-c4ccccc4)n3)CC2)c2ccccc2n1
anti-target count [1]: 9 | inhibition [2]: 72% (inactive)

Cc1cc(N2CCN(C(=O)n3ncc(-c4ccc(Cl)c(Cl)c4)n3)CC2)c2ccccc2n1
anti-target count [1]: 8 | inhibition [2]: 50% (inactive)
